In PubChem BioAssay (NCI):
Compounds without any hit were thinned out: in the full panel of roughly 79,000, 15% have a hit. Calls of active or inactive are those of the source. No stated cut-off is given here; in the data, active means growth inhibition above about 70%; inactive means the rest.

How the values were obtained:
[1] = NCI Yeast Anticancer Drug Screen. Data for the wt1 strain (AID 149);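 further: 0% = growth of vehicle-treated wt1 cultures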; conditions: S. cerevisiae wt1 strain (SPY 50644) growth inhibition, active compounds read high
Procedure, shortened: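 Readout: yeast growth inhibition, normalised to vehicle controls, in the wt1 strain exposed to test compounds.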

[2] = NCI Yeast Anticancer Drug Screen. Data for the rad50EPP+ strain (AID 151);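 further: 0% = growth of vehicle-treated control cultures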; conditions: S. cerevisiae rad50 mutant strain, active compounds read high
Procedure, shortened: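 Growth inhibition read against vehicle controls in rad50EPP+ yeast, a strain altered in DNA damage repair, after compound exposure.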

[3] = NCI Yeast Anticancer Drug Screen. Data for the mgt1 strain (AID 153); conditions: S. cerevisiae mgt1 mutant growth inhibition, active compounds read high
Procedure, shortened: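 mgt1 yeast grown with test compound; read-out is growth inhibition versus vehicle-treated cultures.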

[4] = NCI Yeast Anticancer Drug Screen. Data for the mec2-1 strain (AID 157); conditions: S. cerevisiae mec2-1 strain, active compounds read high
Procedure, shortened: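 Yeast mec2-1 mutant treated with compound. Readout: growth inhibition vs vehicle controls.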

[5] = NCI Yeast Anticancer Drug Screen. Data for the rad14 strain (AID 159);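 further: 0% = growth of vehicle-treated control cultures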; conditions: S. cerevisiae rad14 strain growth inhibition, active compounds read high
Procedure, shortened: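 Compound-treated yeast with a defined DNA-repair lesion; growth inhibition normalised to vehicle-treated cultures.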

[6] = NCI Yeast Anticancer Drug Screen. Data for the sgs1 mgt1 strain (AID 161);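 further: 0% = growth of cultures given vehicle only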; conditions: S. cerevisiae sgs1 mgt1 strain, active compounds read high
Procedure, shortened: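 Genetically altered yeast, compound exposure, growth inhibition relative to vehicle.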

[7] = NCI Yeast Anticancer Drug Screen. Data for the CLN2oe strain (AID 163);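 further: 0% = growth of vehicle-only control cultures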; conditions: S. cerevisiae CLN2oe strain, active compounds read high
Procedure, shortened: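 Read-out: yeast growth inhibition, expressed relative to vehicle-only controls. The strain bears an engineered cell-cycle alteration.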

[8] = NCI Yeast Anticancer Drug Screen. Data for the cln2 rad14 strain (AID 165);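 further: 0% = growth equal to vehicle treated cultures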; conditions: S. cerevisiae cln2 rad14 strain, active compounds read high
Procedure, shortened: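 cln2 rad14 yeast strain; compound exposure; growth inhibition read vs vehicle controls.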

[9] = NCI Yeast Anticancer Drug Screen. Data for the bub3 strain (AID 167); conditions: S. cerevisiae bub3 mutant strain, active compounds read high
Procedure, shortened: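 Growth of a checkpoint-deficient yeast mutant is measured after compound exposure. Values represent inhibition relative to vehicle.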

[10] = NCI Yeast Anticancer Drug Screen. Data for the wt2 strain (AID 169);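 further: 0% = growth of vehicle-treated yeast cultures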; conditions: S. cerevisiae wt2 strain growth inhibition, active compounds read high
Procedure, shortened: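 Read-out: growth inhibition versus vehicle-treated control cultures after compound exposure of the yeast strain.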

[11] = NCI Yeast Anticancer Drug Screen. Data for the mlh1 strain (AID 171);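 further: 0% = growth of vehicle-treated control cultures of the same strain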; conditions: S. cerevisiae mlh1 strain growth inhibition, active compounds read high
Procedure, shortened: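 Read-out: growth inhibition versus vehicle controls. Strain: engineered yeast with a defined DNA repair or cell cycle defect, compound-treated.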

[12] = NCI Yeast Anticancer Drug Screen. Data for the sgs1 strain (AID 173);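 further: 0% = growth of vehicle-only control cultures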; conditions: S. cerevisiae sgs1 mutant, active compounds read high
Procedure, shortened: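 Read-out: yeast growth inhibition relative to vehicle controls, following compound exposure of a strain with a defined DNA repair/cell cycle alteration.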

[13] = NCI Yeast Anticancer Drug Screen. Data for the mlh1 rad18 strain (AID 175); conditions: S. cerevisiae mlh1 rad18 strain growth inhibition, active compounds read high
Procedure, shortened: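 Yeast w/ defined DNA-repair lesions; compound exposure; growth vs vehicle controls → % inhibition.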

[14] = NCI Yeast Anticancer Drug Screen. Data for the rad18 strain (AID 177); conditions: S. cerevisiae rad18 mutant growth inhibition, active compounds read high
Procedure, shortened: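 Readout: growth inhibition vs vehicle controls. Cells: genetically altered yeast strain, DNA repair defect.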

[15] = NCI Yeast Anticancer Drug Screen. Data for the rad50 strain (AID 155);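 further: 0% = growth of vehicle-only cultures of the same strain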; conditions: S. cerevisiae rad50 strain growth inhibition, active compounds read high
Procedure, shortened: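 Compounds were tested on a yeast strain with an engineered DNA damage repair alteration; the reported value is growth inhibition normalised to vehicle treatment.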

[16] = at 5.0 µM (retest, dose inferred, filed as 0.5)
[17] = at 50.0 µM (retest, dose inferred, filed as 5.0)

Measured: growth inhibition

Cn1c(COc2ccc(/C=N/NC(=O)CCC(=O)N/N=C/c3ccc(OCc4c[n+]5ccccc5n4C)cc3)cc2)c[n+]2ccccc12
inactive: [1]; at 1.2 µM 6% | [1]; at 3.7 µM 7% | [1]; at 11.0 µM 11% | [1]; at 33.0 µM 12% | [2]; at 1.2 µM -4% | [2]; at 3.7 µM -7% | [2]; at 11.0 µM -18% | [2]; at 33.0 µM -18% | [2]; at 100.0 µM 45% | [3]; at 1.2 µM 4% | [3]; at 3.7 µM 3% | [3]; at 11.0 µM 4% | [3]; at 33.0 µM 24% | [4]; at 1.2 µM -2% | [4]; at 3.7 µM 0% | [4]; [16] -10% | [4]; at 11.0 µM 0% | [4]; at 33.0 µM 10% | [4]; [17] 12% | [4]; at 50.0 µM 32.1% | [5]; at 1.2 µM 0% | [5]; at 3.7 µM -1% | [5]; at 11.0 µM 0% | [5]; at 33.0 µM 7% | [6]; [16] -1% | [6]; [17] 47% | [6]; at 50.0 µM 63.4% | [7]; at 1.2 µM -5% | [7]; at 3.7 µM -3% | [7]; at 11.0 µM -3% | [7]; at 33.0 µM -5% | [8]; [16] -8% | [8]; [17] 28% | [8]; at 50.0 µM 18.8% | [9]; at 1.2 µM -3% | [9]; at 3.7 µM -6% | [9]; [16] -24% | [9]; at 11.0 µM -6% | [9]; at 33.0 µM -1% | [9]; [17] 33% | [9]; at 50.0 µM 18.9% | [10]; at 1.2 µM 4% | [10]; at 3.7 µM 5% | [10]; at 11.0 µM 8% | [10]; at 33.0 µM 12% | [11]; at 1.2 µM 1% | [11]; at 3.7 µM -2% | [11]; at 11.0 µM -1% | [11]; at 33.0 µM 8% | [12]; at 1.2 µM 4% | [12]; at 3.7 µM 4% | [12]; at 11.0 µM 5% | [12]; at 33.0 µM 16% | [13]; [16] -15% | [14]; at 1.2 µM 2% | [14]; at 3.7 µM 3% | [14]; at 11.0 µM 28% | [14]; at 33.0 µM 9%
active: [1]; at 100.0 µM 81% | [3]; at 100.0 µM 98% | [4]; at 100.0 µM 96% | [5]; at 100.0 µM 97% | [7]; at 100.0 µM 76% | [9]; at 100.0 µM 95% | [10]; at 100.0 µM 99% | [11]; at 100.0 µM 96% | [12]; at 100.0 µM 96% | [13]; [17] 84% | [13]; at 50.0 µM 90.2% | [14]; at 100.0 µM 98%

CC1=Cc2ccc(C)cc2C(=O)C1=O
active: [1]; at 33.0 µM 99% | [1]; at 100.0 µM 99% | [2]; at 11.0 µM 71% | [2]; at 33.0 µM 95% | [2]; at 100.0 µM 99% | [3]; at 33.0 µM 100% | [3]; at 100.0 µM 99% | [15]; at 33.0 µM 99% | [15]; [17] 99% | [15]; at 50.0 µM 99.1% | [15]; at 100.0 µM 98% | [4]; at 33.0 µM 100% | [4]; [17] 99% | [4]; at 50.0 µM 99.4% | [4]; at 100.0 µM 99% | [6]; [17] 99% | [6]; at 50.0 µM 99.3% | [7]; at 100.0 µM 94% | [8]; [17] 99% | [8]; at 50.0 µM 98.2% | [9]; [17] 99% | [9]; at 50.0 µM 99.3% | [9]; at 100.0 µM 99% | [10]; at 100.0 µM 98% | [11]; at 11.0 µM 71% | [11]; at 33.0 µM 99% | [11]; at 100.0 µM 99% | [12]; at 33.0 µM 99% | [12]; at 100.0 µM 99% | [13]; [17] 99% | [13]; at 50.0 µM 99.2% | [14]; at 33.0 µM 99% | [14]; at 100.0 µM 98%
inactive: [1]; at 1.2 µM -10% | [1]; at 3.7 µM 8% | [1]; at 11.0 µM 41% | [2]; at 1.2 µM 34% | [2]; at 3.7 µM 54% | [3]; at 1.2 µM 27% | [3]; at 3.7 µM 42% | [3]; at 11.0 µM 60% | [15]; at 1.2 µM 3% | [15]; at 3.7 µM 6% | [15]; [16] 31% | [15]; at 11.0 µM 53% | [4]; at 1.2 µM 2% | [4]; at 3.7 µM 21% | [4]; [16] -7% | [4]; at 11.0 µM 42% | [6]; [16] 43% | [7]; at 1.2 µM 2% | [7]; at 3.7 µM 2% | [7]; at 11.0 µM 9% | [7]; at 33.0 µM 18% | [8]; [16] 0% | [9]; at 1.2 µM 0% | [9]; at 3.7 µM -3% | [9]; [16] 36% | [9]; at 11.0 µM 2% | [9]; at 33.0 µM 44% | [10]; at 1.2 µM -7% | [10]; at 3.7 µM -6% | [10]; at 11.0 µM 4% | [10]; at 33.0 µM -1% | [11]; at 1.2 µM 12% | [11]; at 3.7 µM 11% | [12]; at 1.2 µM -1% | [12]; at 3.7 µM 8% | [12]; at 11.0 µM 65% | [13]; [16] 66% | [14]; at 1.2 µM 25% | [14]; at 3.7 µM 28% | [14]; at 11.0 µM 66%
